# The source made the active and inactive calls.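 The calls were made as follows, unless noted: active = fluorescence slope after compound addition differing from the mean of all screened samples at 99.7% confidence, in either direction; inactive = the rest.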
# Tests used:
# [1] = inhibitors of TNFa-induced NFkB p65 translocation, primary screen, imaging, HUVEC, MLSMR starter and 10KST1 sets (AID 438;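 active = inhibition above 20% together with a positive visual image hit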;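 also: compound added about 3h40 before a 20 min TNFalpha stimulation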;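 as to inhibition: signal is the nuclear over cytoplasmic p65 intensity ratio per well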); conditions: HUVEC TNFa-induced p65 nuclear translocation; cell count: measured here: nuclei count (cytotoxicity indicator), at 2.08 µM; inhibition: at 2 µM, stronger effect = higher value, 0% TNFa-plus-vehicle, 100% no-TNFa wells
# [2] = inhibitors of mutant huntingtin aggregation, primary screen, imaging, exon1htt(103Q)mCFP cells, high-content imaging (AID 483;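 active = visual image review flags a hit and inhibition of aggregation exceeds 20%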;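 also: compound exposure lasted 3 days before fixation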;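 as to nuclei count: percent of the per-plate median nuclei count of sample wells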); conditions: exon1htt(103Q)mCFP cell line, aggregate imaging, at 2 µM; inhibition of aggregation: stronger effect = higher value; nuclei count: measured here: cell count, toxicity
# [3] = inhibitors of E-selectin induction by TNFa, primary screen, imaging, HUVEC, immunofluorescence, MLSMR starter and 10KST1 sets (AID 487;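 active = visually confirmed hit in the image check and inhibition above 20%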;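 as to inhibition: signal is fraction of cell area covered by stained E-selectin grains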;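 as to nuclei count: 100% = median nuclei count of all wells on the same plate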); conditions: HUVEC TNFalpha-induced E-selectin immunofluorescence imaging, at 2 µM; inhibition: stronger effect = higher value; nuclei count: measured here: cell number, toxicity
# [4] = target: Voltage-gated potassium channel subunit beta-2 (Rattus norvegicus) (UniProt P62483); assay: KvBeta enzyme negative modulators, primary screen, biochemical, NADPH fluorescence (AID 622;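 active = fluorescence slope higher than the sample average by over 3 SD, cut at about -0.22 in these data, passing the limit was not always enough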;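 also: slope of raw intensity against log time taken from 70 to 1610 s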); conditions: recombinant KvBeta, 4-cyanobenzaldehyde reduction, at 10 µM, stronger effect = higher value
# [5] = target: Voltage-gated potassium channel subunit beta-2 (Rattus norvegicus) (UniProt P62483); assay: KvBeta positive modulators, primary screen, biochemical, NADPH fluorescence (AID 623;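 active = NADPH fluorescence slope more negative than the mean of all samples by about 3 SD, 99.7% confidence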;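 also: fluorescence intensity change per second fitted from 20 to 320 s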); conditions: Recombinant KvBeta, NADPH fluorescence decrease slope, 10 min; at 10 µM; stronger effect = lower value
# [6] = target: Alpha-2C adrenergic receptor (Homo sapiens) (UniProt P18825); assay: modulators of alpha2C/GIRK thallium flux, primary screen, cell-based, HEK293 alpha2C/GIRK1/2 (AID 624); conditions: thallium flux BTC fluorescence, at 10 µM, actives lie on both sides;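 also: slope of fluorescence ratio to pre-addition baseline per second over 15 to 24 s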
# [7] = inhibitors of Sendai virus-induced IRF3 signaling, primary screen, TLR/RLR signaling modifier project, cell-based, Sendai virus stimulus, luciferase, 10K MLSCN set (AID 602276;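 active = inhibition at or above 50% at 10 µM; inactive = inhibition below 50%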;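 also: firefly luciferase from ISG56 promoter only with Renilla not read in this screen; 0% = Sendai virus plus DMSO and 100% = medium plus DMSO without virus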); conditions: HEK293 RL24 IRF3 luciferase reporter, at 10 µM, stronger effect = higher value
# [8] = inhibitors of poly I:C-induced TLR3 signaling, primary screen, cell-based, poly I:C stimulus, luciferase, 10K MLSCN set (AID 602277;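 active = inhibition of the reporter signal at or above 50%; inactive = inhibition below 50%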); conditions: HEK293-TLR3 RL24 IRF3 luciferase reporter, at 10 µM, stronger effect = higher value
# Sequence of Alpha-2C adrenergic receptor (Homo sapiens) (P18825 whole entry, looked up): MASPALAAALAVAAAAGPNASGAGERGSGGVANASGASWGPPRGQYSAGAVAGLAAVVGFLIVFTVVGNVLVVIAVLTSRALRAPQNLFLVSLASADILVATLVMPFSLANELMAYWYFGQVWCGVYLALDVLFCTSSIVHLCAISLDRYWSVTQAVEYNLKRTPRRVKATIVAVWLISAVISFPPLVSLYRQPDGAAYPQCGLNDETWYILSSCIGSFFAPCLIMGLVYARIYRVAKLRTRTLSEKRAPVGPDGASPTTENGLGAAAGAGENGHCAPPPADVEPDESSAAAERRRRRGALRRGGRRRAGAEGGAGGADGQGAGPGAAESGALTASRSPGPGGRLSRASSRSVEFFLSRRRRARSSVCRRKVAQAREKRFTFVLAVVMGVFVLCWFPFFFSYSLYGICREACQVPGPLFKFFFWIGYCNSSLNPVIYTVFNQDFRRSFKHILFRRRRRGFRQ
# Sequence of Voltage-gated potassium channel subunit beta-2 (Rattus norvegicus) (P62483 whole entry, looked up): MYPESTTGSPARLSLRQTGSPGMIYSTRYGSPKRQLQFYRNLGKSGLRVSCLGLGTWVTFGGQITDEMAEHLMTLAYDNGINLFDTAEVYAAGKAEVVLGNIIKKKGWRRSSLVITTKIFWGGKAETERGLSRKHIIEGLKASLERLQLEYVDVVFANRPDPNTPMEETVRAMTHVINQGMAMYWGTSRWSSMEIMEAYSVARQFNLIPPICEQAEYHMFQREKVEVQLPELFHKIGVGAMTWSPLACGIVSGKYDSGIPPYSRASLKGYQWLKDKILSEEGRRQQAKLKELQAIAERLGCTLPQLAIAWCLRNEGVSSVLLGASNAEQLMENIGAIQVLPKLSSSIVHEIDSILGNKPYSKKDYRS
Structure (SMILES),cell count [1],inhibition [1],inhibition of aggregation [2],nuclei count [2],inhibition [3],nuclei count [3],fluorescence slope [4],NADPH fluorescence slope [5],slope [6],inhibition [7],inhibition [8]
O=C(CC(SCCO)c1ccc2c(c1)OCO2)c1ccco1 (centres undefined),538,-10.2% (inactive),-17.3% (inactive),114%,-60.6% (inactive),128%,-0.602 (inactive),-5.3e-06 (inactive),0.00625 (inactive),-31.1% (inactive),-69.6% (inactive)
CN1CCN(C(=O)NC2CCCN2S(=O)(=O)c2ccc(Cl)cc2)CC1 (centres undefined),528,-20.6% (inactive),11.5% (inactive),106%,31.3% (inactive),105%,-0.493 (inactive),-5.8e-05 (inactive),0.00636 (inactive),0.971% (inactive),21.8% (inactive)
COc1ccccc1NC(=O)CSC1CC(=O)N(c2ccc3c(c2)OCO3)C1=O (centres undefined),685,-3.4% (inactive),-2.5% (inactive),95.7%,-109% (inactive),122%,-0.622 (inactive),2.7e-05 (inactive),0.00433 (inactive),17.9% (inactive),21.8% (inactive)
COc1ccc(OCCSc2nc3ccccc3n2CC(=O)O)cc1,321,-9.2% (inactive),-1.3% (inactive),108%,-133% (inactive),133%,-0.356 (inactive),-5.2e-05 (inactive),0.00591 (inactive),16.6% (inactive),20.3% (inactive)
Cn1c(=O)cc(OCC(=O)NCCCN2CCN(c3cccc(Cl)c3)CC2)c2ccccc21,583,8% (inactive),-42.4% (inactive),98.2%,-83.7% (inactive),128%,-0.514 (inactive),-1.4e-05 (inactive),0.00636 (inactive),25% (inactive),31.3% (inactive)
COc1cc(C(=O)N2CCN(c3cc(Cl)ccc3Cl)CC2)cc(OC)c1OC,630,-6.1% (inactive),1% (inactive),34.1%,-62.3% (inactive),98.9%,-0.425 (inactive),-7.3e-05 (inactive),0.00499 (inactive),12% (inactive),78.9% (active)
COc1ccc(CCNc2nc(N3CCOCC3)nc(N3CCOCC3)n2)cc1OC,229,10.4% (inactive),14.9% (inactive),66.5%,15.6% (inactive),91.3%,-0.515 (inactive),-3.3e-05 (inactive),0.00378 (inactive),15.3% (inactive),10.3% (inactive)
CCN1CCN(Cc2nc3c(c(=O)[nH]c(=O)n3C)n2Cc2ccccc2Cl)CC1,584,1% (inactive),7.9% (inactive),71.4%,-20.8% (inactive),95.5%,-0.583 (inactive),-3.1e-05 (inactive),0.00512 (inactive),9.74% (inactive),29% (inactive)
Cn1c(C(=O)N2CCN(C(=O)c3ccco3)CC2)cc2c(=O)n3ccccc3nc21,323,-3.3% (inactive),-13.8% (inactive),111%,-116% (inactive),118%,-0.00798 (active),7.5e-06 (inactive),0.00582 (inactive),10.9% (inactive),18% (inactive)
O=C(CSc1nc2c(c(=O)n1-c1ccc(F)cc1)SCC2)NCC1CCCO1 (centres undefined),256,9.8% (inactive),16.7% (inactive),94.5%,-8.7% (inactive),78.2%,-0.462 (inactive),-5.5e-05 (inactive),0.00463 (inactive),17.7% (inactive),19.7% (inactive)
O=C1CCCC(O)=C1C=Nc1ccc2c(c1)oc1ccccc12,403,1.7% (inactive),-0.4% (inactive),95.2%,24.8% (inactive),106%,-0.09 (active),1.4e-05 (inactive),0.00678 (inactive),-23% (inactive),-100% (inactive)
Cc1cccc(N2CCN(C(=O)CCn3c(=S)[nH]c4cc5c(cc4c3=O)OCO5)CC2C)c1 (centres undefined),488,3% (inactive),-4.6% (inactive),112%,-1.8% (inactive),97.2%,-0.614 (inactive),-2.6e-05 (inactive),0.00669 (inactive),9.48% (inactive),38.2% (inactive)
O=C(CCC1COc2ccccc2O1)NCC1COc2ccccc2O1 (centres undefined),568,2.4% (inactive),-5.5% (inactive),117%,-72.2% (inactive),85.5%,-0.499 (inactive),-2.5e-05 (inactive),0.0058 (inactive),13.4% (inactive),19.2% (inactive)
CCCCOc1ccc(CSc2n[nH]c(C)n2)cc1,243,0.2% (inactive),-0.4% (inactive),86.8%,5.3% (inactive),96.6%,-0.435 (inactive),2.4e-05 (inactive),0.00825 (inactive),-55.7% (inactive),-90.2% (inactive)

# — PubChem BioAssay
